HDAC3 inhib – inhibitors of human histone deacetylase 3 | O15379 | recombinant HDAC3, fluorogenic peptide/trypsin coupled, fluorescence | inhibition, % at 8.3 µM | 0.15% of 320,000 active; in the data active = inhibition above about 26%, passing the limit was not always enough; inconclusive = no clear call, values can overlap the other calls
CHT PAM – allosteric activators of human choline transporter CHT; 0.49% of 310,000 active; AID 488977; B-score at 10 µM; CHT-expressing cells, membrane potential dye, choline EC20; stronger effect = higher value; LV-AA mutant CHT in HEK293 cells; Q9GZV3;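 active = initial fluorescence not abnormally high and integrated response B-score, plate-corrected, over 3 SD above library mean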
TMEM16A inh – mouse TMEM16A channel inhibition, primary screen; Q8BHY3; HEK293 TMEM16A/YFP iodide influx fluorescence, ionomycin; normalized B-score (activity score, 25-100; higher = stronger inhibition) at 10 µM; 1.2% of 310,000 active; AID 588511;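 active = ratio plate-corrected score three or more library SD toward inhibition, starting fluorescence score within five deviations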;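 note: score derived from kinetic fluorescence span divided by baseline fluorescence per well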
Target sequence (Q8BHY3 whole entry, looked up): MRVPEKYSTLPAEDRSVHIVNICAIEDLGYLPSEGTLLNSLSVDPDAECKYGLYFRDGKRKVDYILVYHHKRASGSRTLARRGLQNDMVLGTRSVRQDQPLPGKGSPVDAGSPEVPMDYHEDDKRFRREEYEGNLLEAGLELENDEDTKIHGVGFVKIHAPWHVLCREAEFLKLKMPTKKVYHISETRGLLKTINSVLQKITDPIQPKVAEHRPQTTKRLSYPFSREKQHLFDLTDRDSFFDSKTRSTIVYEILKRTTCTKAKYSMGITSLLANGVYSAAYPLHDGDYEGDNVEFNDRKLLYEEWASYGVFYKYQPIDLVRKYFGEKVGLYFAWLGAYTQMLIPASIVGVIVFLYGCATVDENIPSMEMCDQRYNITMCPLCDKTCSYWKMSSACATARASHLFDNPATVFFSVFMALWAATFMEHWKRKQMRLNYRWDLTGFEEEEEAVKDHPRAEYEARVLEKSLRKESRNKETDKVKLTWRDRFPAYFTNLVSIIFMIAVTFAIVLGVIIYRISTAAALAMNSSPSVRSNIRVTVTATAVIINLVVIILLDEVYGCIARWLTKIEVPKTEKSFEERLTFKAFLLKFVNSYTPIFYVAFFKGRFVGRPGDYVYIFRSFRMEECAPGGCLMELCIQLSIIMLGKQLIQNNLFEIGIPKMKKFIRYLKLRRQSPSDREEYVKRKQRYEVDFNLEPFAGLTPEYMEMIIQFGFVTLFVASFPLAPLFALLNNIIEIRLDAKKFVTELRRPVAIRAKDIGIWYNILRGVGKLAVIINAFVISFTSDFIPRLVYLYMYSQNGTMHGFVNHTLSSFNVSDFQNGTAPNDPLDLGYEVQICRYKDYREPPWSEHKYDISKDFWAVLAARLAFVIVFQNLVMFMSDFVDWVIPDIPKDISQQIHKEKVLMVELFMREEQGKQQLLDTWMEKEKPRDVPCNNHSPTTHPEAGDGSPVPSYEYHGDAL
CHT block – human CHT choline transport inhibition; Q9GZV3; CHT-expressing cells, membrane potential dye, choline response; stronger effect = lower value; B-score at 10 µM; 0.86% of 310,000 active;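 active = B-score over 3 SD under the library average, and starting fluorescence ratio not unusually high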;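 note: choline stimulus applied at its EC90 after an EC20 pre-addition; B-score computed on integrated fluorescence ratio after choline addition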
PHOSPHO1 inh – PHOSPHO1 (human) inhibition | Q8TCT1 | recombinant PHOSPHO1, absorbance phosphatase assay | inhibition, % at 13.3 µM | 1.1% of 290,000 active | AID 1565; in the data active = inhibition above about 60%
ANO1 activ – activates or potentiates the mouse TMEM16A chloride channel. HEK293 TMEM16A/YFP-H148Q/I152L, iodide quench fluorescence; stronger effect = lower value. 0.3% of 340,000 active. B-score at 10 µM. Q8BHY3;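 active = fluorescence-ratio B-score plate-corrected deviation score at least 3 library SD below zero, with starting fluorescence score within 5 deviations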;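 note: channel opened by trigger with iodide after compound preincubation; score built on the fluorescence ratio of max minus min over baseline; more negative score means more quench and so TMEM16A activation or potentiation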
* marks the source's active call; other numbers are inactive results; i = inactive; ? = inconclusive; nt = no result given. In the library only some 3.2% were active in any assay of this set; here they are far more common.

SMILES	HDAC3 inhib	CHT PAM	TMEM16A inh	CHT block	PHOSPHO1 inh	ANO1 activ
COc1ccc(-c2[nH]ncc2CN2CCC(OCc3ccccc3)CC2)c(F)c1	-11	i	i	i	44	i
COc1cccc(N2CCN(CC(=O)NC3=Nc4ccccc4N=C(C)C3c3ccccc3)CC2)c1 (stereo not drawn)	10	i	i	i	36	i
CCOc1ccc(C2=Nn3c(nnc3-c3ccccc3OC)SC2)cc1	18	i	i	-5.3*	-18	i
CCNC(=S)NCc1ccc(Cl)cc1	-4	i	i	i	nt	-9.6*
CCn1c(CC(=O)Nc2cccc(Cl)c2Cl)nnc1SCCOc1ccc(OC)cc1	1	i	i	i	72*	i
CCC(C)NC(=O)c1cn(CC)c2cc(N3CCN(C)CC3)c(F)cc2c1=O (stereo not drawn)	-28	i	i	i	-14	i
Cc1[nH]c(=O)nc2c1CCC2	-3	i	i	i	36	i
CCc1ccc(-c2cc(-c3n[nH]c(=S)n3CC)c3ccccc3n2)cc1	-7	i	i	-11*	21	nt
COc1ccc(NC(=O)COc2nsnc2N2CCOCC2)c(OC)c1	-2	i	i	i	28	i
COc1ccc(NC2CCCN(C(=O)c3cccc(N(C)C)c3)C2)cc1 (stereo not drawn)	nt	nt	nt	nt	31	i
CCOC(=O)Cc1csc(NC(=O)CN2C(=O)c3ccccc3C2=O)n1	3	i	i	i	46	i
CCOP(=O)(NC(c1ccccc1)c1nc2ccccc2[nH]c1=O)OCC (stereo not drawn)	-3	i	i	i	61*	i
CCOc1ccc2oc(C(=O)N3CCCN(C)CC3)c(C)c2c1	13	nt	nt	nt	nt	i
COc1cccc(C2C(C(=O)Nc3ccccc3)=C(C)N=c3s/c(=C/c4ccc(OCC(=O)O)cc4)c(=O)n32)c1 (stereo not drawn)	5	i	i	i	12	i
O=C1N[C@H](Cc2ccccc2)COC(=O)[C@@H](Cc2ccc(F)cc2)CC/C=C/C[C@H]1CC(=O)N(CCO)Cc1ccccc1	29*	nt	nt	nt	nt	i
COCC(=O)NC1CCN(S(=O)(=O)c2ccc(C(=O)O)cc2)CC1	6	i	i	i	-6	i
Cc1ccn2c(CNC(C)c3cn(C)nc3C)c(C(=O)N3CCCCCC3)nc2c1 (stereo not drawn)	1	i	i	i	-22	i
Cc1cccc(COc2ccc(/C(O)=C3\C(=O)C(=O)N(CCN(C)C)C3c3ccncc3)cc2)c1 (stereo not drawn)	1	i	i	i	30	i
CCN(CC)C(=O)C(=O)Nc1cc(C(F)(F)F)ccc1Cl	4	i	i	i	75*	i
O=C(O)C(C(O)c1ccccc1)[n+]1ccccc1 (stereo not drawn)	-8	i	i	i	nt	-20*
S=c1[nH]nc(-c2cccc(Cl)c2)n1Cc1ccccc1	-2	i	i	i	69*	i
CC(=O)c1ccc(N2CCN(C(=O)c3cc4c(s3)CCCC4)CC2)cc1	-9	i	i	i	11	-37*
N=c1sccn1CC(=O)Nc1cc(Cl)ccc1Oc1ccccc1	0	i	i	i	69*	i
CCc1n[nH]c(=S)n1/N=C/c1ccc2c(c1)OCO2	-1	i	i	i	103*	i
COC(=O)c1c(NS(=O)(=O)c2ccc3ccccc3c2)sc2c1CCCC2	2	i	i	i	71*	i
SMILES	HDAC3 inhib	CHT PAM	TMEM16A inh	CHT block	PHOSPHO1 inh	ANO1 activ
CCOC(=O)CSc1nc2ccc(N3CCOCC3)cc2c(=O)n1Cc1ccccc1	-11	i	i	i	60*	i
O=C(NC(=S)N1CCCCC1)C12CC3CC(CC(C3)C1)C2	-3	i	i	i	84*	i
CCC(=O)N1c2ccc(S(=O)(=O)N3CCN(CC)CC3)cc2CC1C (stereo not drawn)	-2	i	i	i	-14	i
C=CCn1c(SCc2nc3sc(C(=O)O)c(C)c3c(=O)[nH]2)nnc1-c1ccc(C(C)(C)C)cc1	-1	i	i	i	42	i
CC(=O)N(/N=C1\Sc2ccccc2C1=O)c1ccc(C)cc1C	2	i	i	i	94*	i
COc1ccccc1C(=O)C1CCCN(C(=O)c2ccccn2)C1 (stereo not drawn)	3	i	i	i	35	i
O=C(Oc1ccc2c(-c3ccccc3)cc(=O)oc2c1)c1cccs1	1	i	i	i	-4	i
